From PubChem BioAssay (NCATS)
Several values for one entry are separate records, joined by “and”; a condition that tells them apart may be missing. Equal values may be shown once. Results filed as inconclusive are left out. Activity calls are given as the source filed them. Unless noted, calls come from the whole dose curve; as a rule, active = well fitted curve in the direction sought with a large enough effect; inconclusive = small, poorly fitted or top-dose-only effect, or another doubt; inactive = no such curve, though single readings can be large; an effect the other way counts as inactive or inconclusive.

What was measured:
[1] = tested on: Zika virus NS2B-NS3 protease; assay: Primary screen GU AMC qHTS for Zika virus inhibitors (AID 1347154);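 note: 0% = no-inhibitor control and -100% = no-enzyme control; nearly all actives have a fitted effect of over 70% in size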
How it was run: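 Unlinked Zika NS2B hydrophilic domain–NS3 protease complex at 25 nM in 10 mM Tris-HCl pH 8.0, 0.01% Tween 20, with an AMC peptide substrate. Fluorescence change (340/450 nm) over 15 min at room temperature, normalized to controls, fitted to 4-parameter Hill.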

[2] = Primary qHTS for small molecule stabilizers of the endoplasmic reticulum resident proteome: Secreted ER Calcium Modulated Protein (SERCaMP) assay (AID 1508630); note: % is set by controls: 0 for no effect and ±100 for the full control effect
How it was run: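 GLuc-SERCaMP-expressing SH-SY5Y cells, pretreated 16 h with compound, are challenged with thapsigargin to empty ER calcium stores; after 4 h, coelenterazine is added directly to the medium and luminescence is imaged.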

[3] = biological target: Cytochrome P450 3A4 (Homo sapiens) (UniProt P08684); assay: qHTS Assay for Activators of Cytochrome P450 3A4 (AID 885); note: nearly all actives have a fitted effect of over 65% in size
How it was run: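 Steps: enzyme/substrate mix dispensed; compound added, 10 min RT; NADPH regeneration solution added, 60 min RT; luciferin detection buffer stops reaction; 20 min later luminescence measured.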

[4] = AP1 Signaling Pathway (AID 357; active = well fitted curve in either direction with a large enough effect, not every such curve was filed as active;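 note: ME-180 reporter cells stimulated with EGF at its EC50 level; % is set by controls: 0 for no effect and ±100 for the full control effect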); conditions: ME-180 AP-1-bla reporter, EGF-induced, beta-lactamase ratio, 5 h; at 38 µM (top of the series)
How it was run: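 Cells are seeded overnight, exposed to compound titrations and an EC50 level of EGF for 5 hours at 37 °C, then loaded with CCF4 dye for 2.5 hours. Beta-lactamase activity under the AP-1 element is read as a blue/green ratio.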

[5] = NFAT Signaling Pathway (AID 444; active = well fitted curve in either direction with a large enough effect, not every such curve was filed as active;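 note: carbachol stimulus at about its EC50 of 1 µM final; % is set by controls: 0 for no effect and ±100 for the full control effect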); conditions: Jurkat NFAT-bla M1, carbachol, beta-lactamase ratio, 5 h; at 38 µM (top of the series)
How it was run: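 Jurkat cells with NFAT-driven β-lactamase reporter and co-expressed M1 receptor, stimulated with carbachol (final 1 uM, ~EC50), compound titration, 5 h at 37 °C. CCF4 loaded 1 h at RT; 460/530 nm ratio gave %activity and AC50.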

[6] = Stat Signaling Pathway (AID 446; active = well fitted curve in either direction with a large enough effect, not every such curve was filed as active;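 note: ME-180 cervical cancer cells given 40 pM IL-6 alongside compound; SIE-controlled beta-lactamase reporter measured as 460/530 nm FRET emission ratio; % is set by controls: 0 for no effect and ±100 for the full control effect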); conditions: ME-180 SIE beta-lactamase reporter, IL-6 stimulated, 5 h; at 38 µM (top of the series)
How it was run: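 Screening format detects activators and inhibitors alike: ME-180 SIE-bla cells stimulated at 40 pM IL-6 for 5 hrs with compound, then dual-emission beta-lactamase read at 405 nm excitation.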

[7] = biological target: Glucocorticoid receptor (Homo sapiens) (UniProt P04150); assay: GR-GFP Redistribution (AID 450;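 active = compounds whose dose series gives a full or clear partial fitted curve of increased nuclear translocation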; note: potency is the fitted concentration of half-maximal effect); conditions: U2OS GR-GFP nuclear translocation, laser cytometry, 2 h
[8] = biological target: Glucocorticoid receptor (Homo sapiens) (UniProt P04150); assay: GR-EFC Redistribution (AID 451; calls by dose curve; note: potency is the fitted concentration of half-maximal effect); conditions: CHO-K1 GR-EFC translocation, beta-gal luminescence, 2 h
How it was run: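 CHO-K1 cells expressing nuclear EA and GR-ED fragments of b-gal; compounds titrated up to 46 uM final, 2 h at 37 C. GR nuclear translocation read as complemented b-gal luminescence after 1 h RT detection.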

[9] = biological target: Mitogen-activated protein kinase 10 (Mus musculus) (UniProt Q61831); assay: JNK3 AlphaScreen Assay (AID 530; active = well fitted curve in either direction with a large enough effect, not every such curve was filed as active)
How it was run: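 qHTS format: compounds tested as titrations against IL-1beta/TNF-alpha-activated HepG2 lysate JNK3 with biotin-GST-cJun substrate and 10 uM ATP at room temperature. Loss of anti-phospho-cJun AlphaScreen signal indicates inhibition.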

[10] = biological target: 3',5'-cyclic-AMP phosphodiesterase 4B (Homo sapiens) (UniProt Q07343); assay: qHTS Assay for Inhibitors of PDE-IV (AID 607; active = well fitted activation curve with a large enough effect in the main read-out, with a control signal flat, not every such curve was filed as active; note: % of control where 0% means no effect)
How it was run: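 The readout is membrane depolarisation from a cAMP-sensing CNG channel, detected with a potential dye at ex 535/em 590. Cells were HEK293-derived (endogenous PDE-IV) at 1000 cells/well, titrated up to 22.9 uM final.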

[11] = biological target: Guanine nucleotide-binding protein G(i) subunit alpha-1 (Homo sapiens) (UniProt P63096); assay: qHTS Assay for Inhibitors of RGS12 GoLoco Motif Activity (Green Fluorophore) (AID 879);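 note: 0% = labeled peptide with Gαi1 and full inhibition = labeled peptide alone without protein; negative values mean loss of peptide binding seen as reduced polarization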
How it was run: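 Fluorescence polarization assay: 50 nM Gαi1 with 10 nM FITC-labeled RGS12 GoLoco peptide in 10 mM Tris pH 7.5, 150 mM NaCl, 0.1 mM GDP, 0.05% NP40, 10 min at room temperature with compound.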

[12] = biological target: Cytochrome P450 2C19 (Homo sapiens) (UniProt P33261); assay: qHTS Assay for Inhibitors and Substrates of Cytochrome P450 2C19 (AID 899); note: potency is the fitted concentration of half-maximal effect; nearly all actives have a fitted effect of over 60% in size
How it was run: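 Luminescent read-out of luciferin formed from Luciferin-H EGE (10uM, equal to KM). Enzyme 5nM in 50mM KPO4; compound added, 10 min at 37C, then NADPH regenerating system for 60 min at 37C. Full inhibition defined by 57uM ketoconazole.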

[13] = biological target: Pyruvate kinase (Leishmania mexicana) (UniProt Q27686); assay: qHTS Validation Assay for Inhibitors of Leishmania Mexicana Pyruvate Kinase (AID 945);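 note: 0% = DMSO only neutral control wells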
How it was run: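 Read-out: luminescence from PKLight stop/detection reagent, data normalized to DMSO. Reaction: 0.2 nM E451W LmPYK, 0.5 mM PEP, 0.1 mM ADP, pH 7.2, 1 h room temperature.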

[14] = biological target: Pyruvate kinase PKM (Homo sapiens) (UniProt P14618); assay: qHTS Assay for Activators of Human Muscle Pyruvate Kinase (AID 954; active = well fitted curve in the direction sought with a large enough effect, not every such curve was filed as active;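 note: 0% = uninhibited enzyme and -100% = no enzyme or full thiadiazolimine inhibition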)
How it was run: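 Reaction: 0.1 nM purified PKM2 with 0.5 mM phosphoenolpyruvate and 0.1 mM ADP, room temperature, 1 h. Readout: luciferase-based ATP luminescence after stop reagent. Activators judged against a 0.3 nM enzyme column.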

[15] = biological target: Alpha-galactosidase A (Homo sapiens) (UniProt P06280); assay: Counterscreen for Glucocerebrosidase Inhibitors: qHTS Assay for Human alpha-Galactosidase at pH 4.5 (AID 992); note: 0% is about no effect
How it was run: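 Concentration-response curves (0.7 nM to 77 uM final) were modeled with the Hill equation to give AC50. Reactions: 2 nM enzyme, 80 uM fluorogenic alpha-galactoside, pH 4.5 citric acid buffer, 20 min, room temperature.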

[16] = biological target: alpha-glucosidase (Oryza sativa, rice) (UniProt Q653V4); assay: Counterscreen for Glucocerebrosidase Inhibitors: qHTS Assay for Rice alpha-Glucosidase at pH 5.0 (AID 997);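 note: 0% = full activity with enzyme and -100% = basal without enzyme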
How it was run: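 Rice alpha-glucosidase (4 nM final) with 400 uM 4-methylumbelliferyl-alpha-D-glucopyranoside in citrate buffer pH 5.0, 20 min at room temperature, stopped at pH 10; fluorescence 365/440 nm, compounds 0.7 nM–77 uM, AC50 from Hill fits.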

[17] = biological target: DNA dC->dU-editing enzyme APOBEC-3G (Homo sapiens) (UniProt Q9HC16); assay: qHTS for inhibitors of Vif-A3G interactions: Validation (AID 588379); note: 0% is about no effect
How it was run: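 HeLa cells stably expressing Vif and A3G-eYFP, 700 cells/well, incubated overnight at 37 deg C, then exposed to compound overnight at 37 deg C. Inhibition of Vif-mediated degradation read as increased yellow fluorescence (Ex 488/Em 500-530) by laser-scanning cytometry.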

[18] = biological target: Cytochrome P450 1A2 (Homo sapiens) (UniProt P05177); assay: p450-cyp1a2 (AID 410; calls by dose curve; note: potency is the fitted concentration of half-maximal effect)
How it was run: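 Human CYP1A2 (20nM) demethylated Luciferin-ME at its Km (100uM) in 100mM KPO4. After 10 min compound preincubation, NADPH regeneration ran the reaction 60 min at room temperature. Luciferin was read by luminescence, normalized to 57 uM furafylline.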

Cytochrome P450 3A4 (Homo sapiens), sequence (P08684 whole entry, looked up): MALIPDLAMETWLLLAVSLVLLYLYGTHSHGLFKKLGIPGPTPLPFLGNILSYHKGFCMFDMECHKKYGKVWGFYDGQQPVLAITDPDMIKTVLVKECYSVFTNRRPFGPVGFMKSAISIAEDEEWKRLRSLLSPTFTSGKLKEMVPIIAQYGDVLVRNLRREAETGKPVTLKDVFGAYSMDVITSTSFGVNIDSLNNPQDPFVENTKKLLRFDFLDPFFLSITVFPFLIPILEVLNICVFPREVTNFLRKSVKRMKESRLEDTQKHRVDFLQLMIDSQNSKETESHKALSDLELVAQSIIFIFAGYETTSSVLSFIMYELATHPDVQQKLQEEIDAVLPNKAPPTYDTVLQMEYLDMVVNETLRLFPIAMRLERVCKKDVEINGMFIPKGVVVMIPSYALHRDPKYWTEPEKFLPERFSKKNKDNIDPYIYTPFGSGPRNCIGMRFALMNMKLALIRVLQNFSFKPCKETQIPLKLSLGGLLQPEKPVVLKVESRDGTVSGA
Glucocorticoid receptor (Homo sapiens), sequence (P04150 whole entry, looked up, the tested form may be a part): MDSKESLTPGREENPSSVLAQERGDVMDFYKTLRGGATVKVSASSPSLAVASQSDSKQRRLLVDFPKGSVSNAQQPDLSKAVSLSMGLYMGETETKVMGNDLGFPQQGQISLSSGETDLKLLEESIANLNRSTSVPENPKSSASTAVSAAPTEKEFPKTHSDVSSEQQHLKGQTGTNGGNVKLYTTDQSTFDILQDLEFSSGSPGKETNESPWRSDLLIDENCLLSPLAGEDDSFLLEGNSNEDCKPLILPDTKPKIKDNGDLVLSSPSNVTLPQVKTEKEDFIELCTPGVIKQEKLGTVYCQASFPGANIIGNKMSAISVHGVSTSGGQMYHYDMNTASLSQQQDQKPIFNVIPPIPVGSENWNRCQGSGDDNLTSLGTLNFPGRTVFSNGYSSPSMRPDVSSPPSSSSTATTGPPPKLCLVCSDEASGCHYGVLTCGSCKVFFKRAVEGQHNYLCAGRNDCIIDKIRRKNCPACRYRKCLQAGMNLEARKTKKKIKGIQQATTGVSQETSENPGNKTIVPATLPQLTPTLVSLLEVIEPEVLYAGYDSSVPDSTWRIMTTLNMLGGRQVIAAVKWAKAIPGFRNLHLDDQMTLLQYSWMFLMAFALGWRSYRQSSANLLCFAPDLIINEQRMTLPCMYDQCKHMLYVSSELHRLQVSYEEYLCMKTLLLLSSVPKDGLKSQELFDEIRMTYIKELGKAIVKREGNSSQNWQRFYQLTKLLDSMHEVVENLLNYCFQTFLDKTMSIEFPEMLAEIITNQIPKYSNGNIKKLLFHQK
3',5'-cyclic-AMP phosphodiesterase 4B (Homo sapiens), sequence (Q07343 whole entry, looked up): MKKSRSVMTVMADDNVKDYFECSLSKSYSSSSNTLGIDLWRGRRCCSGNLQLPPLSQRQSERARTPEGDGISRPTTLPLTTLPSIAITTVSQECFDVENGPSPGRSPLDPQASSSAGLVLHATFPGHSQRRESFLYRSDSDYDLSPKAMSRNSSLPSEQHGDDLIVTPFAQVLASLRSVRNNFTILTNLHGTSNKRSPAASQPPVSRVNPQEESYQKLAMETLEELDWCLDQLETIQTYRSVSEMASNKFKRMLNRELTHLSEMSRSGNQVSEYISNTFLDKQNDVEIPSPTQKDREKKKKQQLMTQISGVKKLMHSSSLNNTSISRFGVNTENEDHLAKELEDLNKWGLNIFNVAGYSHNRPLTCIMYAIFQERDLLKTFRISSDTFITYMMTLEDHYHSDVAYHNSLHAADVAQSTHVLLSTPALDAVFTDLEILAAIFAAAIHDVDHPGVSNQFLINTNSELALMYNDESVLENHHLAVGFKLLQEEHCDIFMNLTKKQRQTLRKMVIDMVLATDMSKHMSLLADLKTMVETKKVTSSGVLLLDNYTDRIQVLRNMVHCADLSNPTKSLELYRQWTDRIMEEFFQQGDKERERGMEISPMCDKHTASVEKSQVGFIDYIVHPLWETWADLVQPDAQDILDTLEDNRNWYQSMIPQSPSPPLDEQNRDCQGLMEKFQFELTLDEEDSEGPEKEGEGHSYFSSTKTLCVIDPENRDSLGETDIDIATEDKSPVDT
Cytochrome P450 2C19 (Homo sapiens), sequence (P33261 whole entry, looked up): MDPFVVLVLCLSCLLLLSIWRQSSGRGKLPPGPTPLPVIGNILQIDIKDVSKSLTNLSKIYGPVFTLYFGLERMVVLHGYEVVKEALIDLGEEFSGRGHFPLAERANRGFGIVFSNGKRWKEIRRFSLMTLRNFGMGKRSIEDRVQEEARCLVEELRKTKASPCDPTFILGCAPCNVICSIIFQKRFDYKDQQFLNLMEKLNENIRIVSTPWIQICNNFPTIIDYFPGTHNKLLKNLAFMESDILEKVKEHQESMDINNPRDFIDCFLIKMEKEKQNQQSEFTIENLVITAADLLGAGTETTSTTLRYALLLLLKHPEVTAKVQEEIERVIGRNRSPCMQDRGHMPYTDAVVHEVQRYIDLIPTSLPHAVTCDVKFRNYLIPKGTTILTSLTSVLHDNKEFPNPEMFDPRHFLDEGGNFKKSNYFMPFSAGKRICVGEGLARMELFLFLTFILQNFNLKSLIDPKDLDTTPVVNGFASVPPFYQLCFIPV
Cytochrome P450 1A2 (Homo sapiens), sequence (P05177 whole entry, looked up): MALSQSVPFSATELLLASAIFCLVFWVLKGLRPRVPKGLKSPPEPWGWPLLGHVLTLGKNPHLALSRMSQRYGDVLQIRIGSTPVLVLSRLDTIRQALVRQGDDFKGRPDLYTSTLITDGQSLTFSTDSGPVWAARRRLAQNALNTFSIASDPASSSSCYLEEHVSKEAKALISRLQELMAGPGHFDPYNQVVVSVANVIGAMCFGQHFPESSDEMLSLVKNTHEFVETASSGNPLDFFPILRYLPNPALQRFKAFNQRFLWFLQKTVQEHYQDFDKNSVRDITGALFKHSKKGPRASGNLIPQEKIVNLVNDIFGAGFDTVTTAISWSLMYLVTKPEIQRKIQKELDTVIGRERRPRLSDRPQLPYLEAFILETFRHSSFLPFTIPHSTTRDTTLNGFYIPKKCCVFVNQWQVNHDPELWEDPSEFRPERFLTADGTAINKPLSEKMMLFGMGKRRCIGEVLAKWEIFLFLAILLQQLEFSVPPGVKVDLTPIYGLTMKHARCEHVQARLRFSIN
DNA dC->dU-editing enzyme APOBEC-3G (Homo sapiens), sequence (Q9HC16 whole entry, looked up): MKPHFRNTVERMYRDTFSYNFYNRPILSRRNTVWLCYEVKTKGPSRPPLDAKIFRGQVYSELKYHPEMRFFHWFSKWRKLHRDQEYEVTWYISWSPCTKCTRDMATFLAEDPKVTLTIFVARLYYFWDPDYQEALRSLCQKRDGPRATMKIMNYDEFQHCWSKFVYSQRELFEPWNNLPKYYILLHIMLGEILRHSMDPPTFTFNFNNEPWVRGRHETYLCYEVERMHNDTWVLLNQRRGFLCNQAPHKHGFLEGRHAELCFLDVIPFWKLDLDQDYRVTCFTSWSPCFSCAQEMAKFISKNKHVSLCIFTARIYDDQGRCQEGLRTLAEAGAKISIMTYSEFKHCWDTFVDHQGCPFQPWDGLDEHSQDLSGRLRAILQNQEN
Pyruvate kinase PKM (Homo sapiens), sequence (P14618 whole entry, looked up): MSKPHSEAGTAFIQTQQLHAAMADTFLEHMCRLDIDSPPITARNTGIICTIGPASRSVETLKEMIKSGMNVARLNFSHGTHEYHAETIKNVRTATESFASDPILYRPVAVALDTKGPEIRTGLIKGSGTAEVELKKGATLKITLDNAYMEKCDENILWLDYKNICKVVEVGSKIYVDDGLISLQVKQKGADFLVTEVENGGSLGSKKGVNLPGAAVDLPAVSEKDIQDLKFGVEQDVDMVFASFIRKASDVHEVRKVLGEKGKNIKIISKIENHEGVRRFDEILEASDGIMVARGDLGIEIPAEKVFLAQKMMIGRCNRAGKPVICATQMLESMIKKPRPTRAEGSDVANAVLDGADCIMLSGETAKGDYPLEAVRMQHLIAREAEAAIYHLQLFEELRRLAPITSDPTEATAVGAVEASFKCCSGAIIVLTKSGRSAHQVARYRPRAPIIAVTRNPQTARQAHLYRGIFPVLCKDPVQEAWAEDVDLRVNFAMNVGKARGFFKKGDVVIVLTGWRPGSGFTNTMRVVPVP
Alpha-galactosidase A (Homo sapiens), sequence (P06280 whole entry, looked up): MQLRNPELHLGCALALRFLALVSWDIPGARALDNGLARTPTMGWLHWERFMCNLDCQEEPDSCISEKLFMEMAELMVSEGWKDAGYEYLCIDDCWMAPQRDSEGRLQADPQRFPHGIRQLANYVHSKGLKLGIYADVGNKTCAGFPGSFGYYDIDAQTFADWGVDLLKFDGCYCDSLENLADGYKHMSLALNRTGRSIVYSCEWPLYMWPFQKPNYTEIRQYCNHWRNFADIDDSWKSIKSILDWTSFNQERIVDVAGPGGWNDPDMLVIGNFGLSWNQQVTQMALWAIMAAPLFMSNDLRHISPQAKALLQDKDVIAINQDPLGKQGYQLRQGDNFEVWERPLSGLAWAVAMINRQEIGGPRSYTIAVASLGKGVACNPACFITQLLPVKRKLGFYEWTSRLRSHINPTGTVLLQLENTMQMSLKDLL
Guanine nucleotide-binding protein G(i) subunit alpha-1 (Homo sapiens), sequence (P63096 whole entry, looked up): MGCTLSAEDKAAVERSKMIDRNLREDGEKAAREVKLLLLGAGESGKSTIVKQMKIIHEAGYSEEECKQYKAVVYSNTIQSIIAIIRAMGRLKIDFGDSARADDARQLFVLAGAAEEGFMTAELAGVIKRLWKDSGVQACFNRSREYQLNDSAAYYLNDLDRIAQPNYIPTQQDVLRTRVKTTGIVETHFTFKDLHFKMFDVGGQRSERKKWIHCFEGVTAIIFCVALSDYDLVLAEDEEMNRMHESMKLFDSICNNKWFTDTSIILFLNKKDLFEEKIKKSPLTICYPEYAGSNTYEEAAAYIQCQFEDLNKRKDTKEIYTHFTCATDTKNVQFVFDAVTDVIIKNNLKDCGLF

CCCCC[C@H](O)CC(=O)CCc1ccc(O)c(OC)c1
inactive: Potency [1] | Potency [2]

CNC(=O)[C@H]1O[C@@H](n2cnc3c(NCc4cccc(I)c4)nc(Cl)nc32)[C@H](O)[C@@H]1O
inactive: Potency [1] | Potency [2]

CCCCC/C=C\C/C=C\C/C=C\C/C=C\CCCC(=O)O
inactive: Potency [3] | activity change, negative = inhibition [1] 3.96% [at 6.83 µM] | activity change, negative = inhibition [2] 40.9% [at 3.88 µM]

CC(C)(C)n1nc(-c2ccc(Cl)cc2)c2c(N)ncnc21
inactive: Potency [1] | Potency [2]

COC(=O)C1=C(C)NC(C)=C([N+](=O)[O-])[C@H]1c1ccccc1C(F)(F)F
active: Potency [12] 1.26 µM and 158 nM
inactive: activity change, negative = inhibition [4] -27.8% | activity change, negative = inhibition [5] -15.3% | activity, negative = inhibition [6] 13.2% | Potency [7] > 46 µM | Potency [8] > 46 µM | Potency [9] | Potency [10] | outcome [11] | Potency [3] | Potency [13] | outcome [14] | outcome [15] | outcome [16] | Potency [17] | Potency [1] | Potency [2]

C[C@@H](/C=C\c1cccc(Oc2ccc(F)cc2)c1)N(O)C(N)=O
active: Potency [18] 1 µM and 158 nM | Potency [12] 1.58 µM and 3.98 µM
inactive: activity change, negative = inhibition [4] -29.9% | activity change, negative = inhibition [5] -4.07% | activity, negative = inhibition [6] 13.8% | Potency [7] > 46 µM | Potency [8] > 46 µM | Potency [9] | Potency [10] | outcome [11] | Potency [3] | Potency [13] | outcome [14] | outcome [15] | outcome [16] | Potency [17] | Potency [1] | Potency [2]

COc1ccc2[nH]c(-c3ccccc3)c(CCNC(C)=O)c2c1
inactive: Potency [7] > 46 µM | Potency [8] > 46 µM | Potency [9] | Potency [10] | Potency [3] | Potency [17] | Potency [1] | Potency [2]
active: Potency [18] 1.26 µM | Potency [12] 7.94 µM
